# Spn MK inh: blocks S. pneumoniae mevalonate kinase | purified MK, PK/LDH-coupled NADH absorbance 340 nm | inhibition, % at 10 µM | 0.48% of 65,000 active | AID 555;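 active = ranked among the strongest by inhibition in the single 10 µM screen, a fixed top-ranked set picked for dose follow-up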
# DPM-DC inhibit: inhibitors of Streptococcus pneumoniae diphosphomevalonate decarboxylase. purified DPM-DC, PK/LDH coupled NADH fluorescence. calls only at 10 µM. 0.49% of 65,000 active. AID 556;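 active = the 320 compounds with the highest percent inhibition in the single-dose primary screen, excluding strongly autofluorescent ones, cut at about 32% in these data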;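 note: kinetic rate of NADH fluorescence loss reporting ADP formed by the decarboxylase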
# PMK inhibit: blocks S. pneumoniae phosphomevalonate kinase | inhibition, % at 10 µM | 0.49% of 65,000 active | purified PMK, PK/LDH-coupled NADH absorbance 340 nm;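 active = top-ranked compounds by inhibition in the single 10 µM screen, taking a fixed number of the strongest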
# Abs 340nm: compound absorbs light at 340 nm; compound absorbance at 340 nm, fold over control; fold change at 10 µM; 65,000 tested, under 10 active;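 active = at 10 µM dose, initial 340 nm absorbance at least 2 fold that of control wells; inactive = change under 2 fold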;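 note: initial absorbance extrapolated from kinetic A340 decline of NADH oxidation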
# NADH coupling: inhibitors of enzymes used to reach an NAD/NADH endpoint; AID 774; IC50, µM (series often up to 10 µM); 0.02% of 65,000 active; coupled PK/LDH NADH assays, four targets;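 active = single-dose screening hits from any of four coupled enzyme assays that gave an IC50 when retested across doses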;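 note: the DPM-DC format reads NADH fluorescence rather than 340 nm absorbance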
# Fluor 339 460: intrinsic fluorescence of library compounds, ex339/em460 – biochemical, MLSMR library, data from DPM-DC assay, artefact control, profiling panel; compound autofluorescence, ex339/em460 nm, NADH buffer; stronger effect = higher value; 1 = no-compound wells, NADH background; fluorescence fold increase at 10 µM; 5.5% of 65,000 active; AID 709;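 active = at 10 µM, mean starting fluorescence two-fold or more over control wells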;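 note: signal is the first read of a kinetic run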
# Numbers stand for hits; 0 = inactive; - = no result shown; + = active, no number. Shown are actives, neighbours in structure and some others; about 6.3% of the full set was active somewhere.
SMILES,Spn MK inh,DPM-DC inhibit,PMK inhibit,Abs 340nm,NADH coupling,Fluor 339 460
CC1=CCP(=O)(c2ccccc2)C1 (configuration not stated),0,0,0,0,0,0
CCCCn1c(SCC(=O)Nc2cc(C)on2)nc2ccccc2c1=O,0,0,0,0,0,0
O=C(NC1CCCC1)c1ccc(S(=O)(=O)N2CCCC2)cc1,0,0,0,0,0,2.09
CCOC(=O)c1c(C)[nH]c(C(=O)COC(=O)c2ccccc2NC(=O)c2ccco2)c1C,0,+,0,0,0,3.4
Cc1cc(NC(=O)Cn2cc(C(F)(F)F)cc(Cl)c2=O)no1,0,0,0,0,0,0
Cc1nc(Sc2nnnn2C)c2c3c(sc2n1)CCC3,0,-,0,0,0,2.12
COC(=O)c1cc(Cl)c(NS(=O)(=O)c2ccccc2)cc1OC,0,+,0,0,0,0
O=c1nc2n(c3sc4c(c13)CCC4)Cc1ccccc1-2,0,-,0,0,0,2.25
O=C(CSc1ncn[nH]1)OCN1C(=O)c2ccccc2C1=O,0,0,0,0,0,0
Cc1ccc(-c2nnc(-c3ccc(Br)cc3)o2)o1,0,-,0,0,0,3.4
CN(Cc1ccccc1)C(=O)C1CCN(Cc2ccc(F)cc2)CC1,0,0,0,0,0,0
Cn1c(=O)c2c(nc(SCCN3CCCCC3)n2Cc2ccccc2)n(C)c1=O,0,0,0,0,0,0
COc1ccc(-c2cn3cccnc3n2)cc1NC(=O)CC(C)C,0,-,0,0,0,5.2
CCCN(C(=O)c1cccs1)c1nnc(-c2ccncc2)s1,0,0,0,0,0,0
CCC(NC(=O)Cn1cnc2c(=O)n(C)c(=O)n(C)c21)c1ccccc1 (configuration not stated),0,0,0,0,0,0
Cn1cc(C(=O)NCN2CCCCC2)c2ccccc21,0,0,0,0,0,0
N#Cc1nc(-c2cccs2)oc1NCCN1CCOCC1,0,-,0,0,0,2.39
COc1cccc2sc(=NC(=O)c3ccc(S(=O)(=O)N4CCOCC4)cc3)n(C)c12,0,0,0,0,0,3.07
CCS(=O)(=O)N1CCC(C(=O)NCC2CCCO2)CC1 (configuration not stated),0,0,25,0,0,0
CCC(=O)N(Cc1cc(=O)[nH]c2ccccc12)C1CCCCC1,0,0,0,0,0,0
Nc1ccc2nn(-c3cccc4ccccc34)nc2c1,0,-,0,0,0,2.2
CN(C)c1ccc(-c2nn3c(-c4ccccc4Cl)nnc3s2)cc1,0,-,0,0,0,3.3
COc1ccc(-c2nnc(CSc3nc4ccccc4c(=O)n3CC3CCCO3)o2)cc1OC (configuration not stated),0,0,0,0,0,0
COc1cc(OC)cc(-n2c3nc4ccccc4nc3c3c(=O)n(CC4CCCO4)cnc32)c1 (configuration not stated),0,0,0,0,0,0
N#CC(c1nc2ccccc2nc1N1CCCC1)S(=O)(=O)c1cccs1 (configuration not stated),0,0,0,0,0,2.7
SMILES,Spn MK inh,DPM-DC inhibit,PMK inhibit,Abs 340nm,NADH coupling,Fluor 339 460
CCCCCCOC(=O)C(C#N)c1nc2ccccc2nc1N1CCN(C)CC1 (configuration not stated),0,-,0,0,0,3.9
Cc1cccc(OCCCc2c(C)n[nH]c2C)c1,0,0,26,0,0,0
Cc1nc(N2CCN(C(=O)c3ccc(Cl)cc3)CC2)c(C#N)c2c1COC(C)(C)C2,0,-,0,0,0,2.3
Cc1ccccc1-n1nnnc1SCc1ncc(-c2ccccc2)o1,0,0,0,0,0,0
O=C(OCn1nnc2ccccc2c1=O)c1cc2ccccc2o1,0,0,0,0,0,0
COc1ccccc1N1CCN(CC(O)COc2ccc3c(C)cc(=O)oc3c2)CC1 (configuration not stated),0,0,0,0,0,0
CC1=C(C(=O)OCC2CCCO2)C(c2ccccc2OC(C)C)C2=C(CC(c3ccco3)CC2=O)N1 (configuration not stated),0,-,0,0,0,3.32
N#CC1=C(c2ccccc2)N=P(N2CCOCC2)(N2CCOCC2)N=C1N1CCOCC1,0,0,0,0,0,0
COc1ccc2cc3cc(C(=O)NCCN4CCc5ccccc5C4)oc3nc2c1,0,-,0,0,0,5.1
CCOc1ccccc1NC(=O)CCC(=O)Nc1ccc2nc(N3CCN(C)CC3)cc(C)c2c1,0,0,0,0,0,3.8
COCCCn1c(=N)c(C(=O)NCc2ccc3c(c2)OCO3)cc2c(=O)n3cccc(C)c3nc21,0,0,0,0,0,0
Cc1cccc(OCc2nc(C#N)c(N3CC(C)CC(C)C3)o2)c1 (configuration not stated),0,0,0,0,0,0

# Source: PubChem
